Laboratory results reported in ChEMBL document CHEMBL4513216, “Probing the Open Global Health Chemical Diversity Library for Multistage-Active Starting Points for Next-Generation Antimalarials” (ACS Infect Dis, 2020).
Out of some 65,000 compounds screened, about 2,100 (3.2%) showed an effect of 50% or more. The median lay at about -52%. The sample holds strong results, similar compounds and a random draw of the others, so the mix is not that of the screen.

test system: Plasmodium falciparum; assay: Screen against P. falciparum Asexual Blood Stage (ABS), at 5uM; type: functional, Dd2; settings: tested at 5 uM

In order of rising INHIBITION:
1. CN(C)C(=O)CN1C[C@@H]2OCCN(c3ncc(F)cn3)[C@@H]2C1  -196%
2. c1cncc(O[C@@H]2CC[C@H]3[C@H]2OCCN3C2CCCC2)c1  -118%
3. Cc1cc(CN2CC[C@H]3C[C@H](c4nccs4)O[C@@H]3C2)no1  -108%
4. O=C(NCCc1c[nH]cn1)c1ccccc1C1CCNC1 (stereo not given)  -101%
5. c1ccc(CO[C@@H]2C[C@H]3CN(c4ncccn4)CCN3C2)cc1  -95.6%
6. CCN1CCNC(=O)C12CCN(C(=O)Cc1ccccn1)CC2  -95%
7. COc1cc(C2SCC(=O)Nc3[nH]ncc32)cc2c1OCO2 (stereo not given)  -86.5%
8. O=C(c1cccnc1-n1cncn1)N1CCC(Nc2ccccc2)CC1  -86.3%
9. c1cncc(OC[C@@H]2CCC[C@@]23CN(Cc2nccs2)CCO3)c1  -85.2%
10. Cc1c(NC(=O)NC2CN3CCC2CC3)cccc1C(=O)N1CCCC1 (stereo not given)  -83.7%
11. O=C1CCSCC(C(=O)N2CCC3(CC2)OCCO3)N1 (stereo not given)  -78%
12. CCOC(=O)[C@@H]1[C@@H](c2ccccc2)CN2CCN(S(C)(=O)=O)C[C@H]12  -73.1%
13. COc1cc(CNC(C)Cn2cccn2)cc(OC)c1 (stereo not given)  -72.2%
14. O=C(NC[C@]12COC[C@H]1CN(Cc1ccncc1)C2)c1ccno1  -67.3%
15. CCS(=O)(=O)NC[C@]12COC[C@H]1CN(Cc1ccncc1)C2  -65.2%
16. COc1c(CNCCc2c[nH]c3ccccc23)c(C)nn1C  -60.7%
17. Cc1ccc(N2C[C@@H]3CN(Cc4ccsc4)CCO[C@@H]3C2)nn1  -56.6%
18. O=C1[C@H]2CN(Cc3ccncc3)C[C@H]2CN1c1cncnc1  -49.7%
19. CN1C[C@H]2N(c3ncccn3)CCC[C@@]2(C(=O)NCC2CC2)C1  -48.6%
20. C1=C(c2c[nH]c3ncccc23)CCN(Cc2nnc(C3CC3)o2)C1  -48.5%
21. CNC(=O)[C@H]1C[C@H]2OCC[C@H]2N(CC2CC2)C1  -40%
22. CC(Cc1ccccc1Br)NC(=O)CCS(C)(=O)=O (stereo not given)  -38.5%
23. CC(C)N1[C@H](Cn2cncn2)C[C@@H]2CNCC[C@@H]21  -34.9%
24. CCN1C[C@H]2N(c3ncccn3)CCC[C@@]2(C(=O)NCC2CC2)C1  -24.6%
25. COCCCN1CCCC12CCN(c1ncccn1)CC2  -22.9%
26. CN1CCN(Cc2cccnc2)C(=O)C12CCN(S(C)(=O)=O)CC2  -18.9%
27. O=C(N[C@H]1COC[C@@H]1N1CCCC1)c1c[nH]nc1C1CCCCC1  -18.2%
28. CC(C)c1cc(C(=O)N2CCN(C)[C@@H]3CS(=O)(=O)C[C@@H]32)no1  -14.6%
29. CC(C)CCN1CCC2(CNS(=O)(=O)c3cccnc3O2)C1 (stereo not given)  -5.49%
30. Cc1nn(-c2ncccn2)c2c1C(c1cnn(C)c1C)SCC(=O)N2 (stereo not given)  -1.18%
31. CCN1CCN(C(=O)COc2ccc(CN(C)S(C)(=O)=O)cc2)CC1  3.25%
32. Cc1cccc(CN2C[C@@H]3OCCN(c4cnccn4)[C@@H]3C2)n1  4.89%
33. Cc1cnc(CN2CC=C(c3c[nH]c4ncccc34)CC2)o1  12.6%
34. CC(C)S(=O)(=O)N1C[C@@H](c2ccccc2)[C@H]2[C@H]1CCCCCN2C  20.4%
35. COc1ccc(CCNCc2c(C)nn(C)c2N(C)C)cc1OC  21.4%
36. c1cncc(CO[C@H]2CO[C@@]3(CCN(Cc4ccoc4)C3)C2)c1  23.3%
37. NCC1(c2cccc(C(F)(F)F)c2)CCC1  26.1%
38. Cc1cc(CN2CC[C@H]3[C@H]2CCN3C)oc1C  43%
39. COc1cc(CNCC(O)c2ccc(C)cc2)cc2c1OCCO2 (stereo not given)  48.2%
40. COc1c(CNCCc2c[nH]c3cc(F)ccc23)c(C)nn1C  50%
41. COc1c(CNCCc2c[nH]c3cc(F)ccc23)c(C(C)C)nn1C  59.7%
42. COc1ccc(CN(Cc2ccccn2)Cc2cncn2C)cc1  70.1%
43. CCc1ccccc1OCCNCCc1c[nH]cn1  71.2%
44. Cc1cn2nc(N3CCCC3CC(C)(C)C)sc2n1 (stereo not given)  71.6%
45. CCN(CC)S(=O)(=O)N1C[C@@H](c2ccccc2)[C@H]2[C@H]1CCCCCN2C  71.7%
46. c1coc(-c2nc(CNC3CCC4(CCNCC4)CC3)no2)c1  73.4%
47. COc1cc(CNCC(O)c2ccc(C)cc2)cc2c1OCO2 (stereo not given)  74%
48. Brc1ccc(C2(CNCc3cc[nH]c3)CCOCC2)cc1  74.5%
49. FC(F)(F)c1cccc(C2(CNCc3cc[nH]c3)CCOCC2)c1  75.1%
50. COc1cccc(OC)c1CN1CC(=O)N(c2ccc(C)cc2)CC1C (stereo not given)  75.2%
51. Cc1cc(S(=O)(=O)NCC2CNCCOC2)c(C)cc1Cl (stereo not given)  75.4%
52. COc1cc(CNC(c2ccccc2)c2nccn2C)cc(OC)c1 (stereo not given)  75.5%
53. CCN1CCCC(CNC(=O)C2(c3cc(C)cc(C)c3)CCC2)C1 (stereo not given)  75.8%
54. COc1cc(C)c(CN2CCC3(CC2)[C@H](O)C[C@@H]3OCCN)cc1C  77.2%
55. COc1cc(CNCC(O)c2ccc(F)c(F)c2)cc2c1OCO2 (stereo not given)  78.2%
56. C1Cc2nc(CCNc3nc(C4CC4)nc4c3CCNCC4)sc2C1  78.5%
57. CC(NC1(CNS(=O)(=O)N(C)C)CCCC1)c1ccccc1 (stereo not given)  78.7%
58. Cc1c(-c2ccccc2)nc2c(c(C)c(C)n2CCN(C)C)c1N  80.1%
59. Cc1ccccc1CN(CCN(C)C)Cc1ccc(S(C)(=O)=O)cc1  80.4%
60. Brc1cccc(C2(CNCc3cc[nH]c3)CCOCC2)c1  83.1%
61. Fc1ccc2c(C3=CCN(Cc4nnc(C5CCC5)o4)CC3)c[nH]c2c1  83.9%
62. CCCc1nc2c(c(C)c(C)n2CCN(C)C)c(N)c1CC  89.9%
63. COc1cc(CNCC(O)c2cccc(F)c2)cc2c1OCO2 (stereo not given)  92.4%
64. Cc1cc(C)c(CNCC(O)c2ccc(F)c(F)c2)c(C)c1 (stereo not given)  93%
65. Cc1ccc(CN(c2cc(C)nc3nc(C(F)(F)F)nn23)C2CC2)cc1  94%
